Measurements from PubChem BioAssay (NCI).
About 79,000 compounds went through this panel and 15% of them were active in at least one assay; those are over-represented in the sample as a whole. The source made the active and inactive calls. No stated cut-off is given here; in the data, active means growth inhibition above about 70%; inactive means the rest.

Columns and labels:
[1] = NCI Yeast Anticancer Drug Screen. Data for the rad50 strain (AID 155);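 further: 0% = growth of vehicle-only cultures of the same strain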; settings: S. cerevisiae rad50 strain growth inhibition; at 50.0 µM; active compounds read high
Summary of the method: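 Yeast carrying a defined DNA repair defect were exposed to test compounds, and growth was compared with vehicle-treated controls to give percent inhibition.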

[2] = NCI Yeast Anticancer Drug Screen. Data for the mec2-1 strain (AID 157); settings: S. cerevisiae mec2-1 strain, at 50.0 µM, active compounds read high
Summary of the method: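 Growth inhibition is read against vehicle-treated controls after compound exposure of the mec2-1 yeast strain, which is defective in DNA damage repair or cell cycle control.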

[3] = NCI Yeast Anticancer Drug Screen. Data for the sgs1 mgt1 strain (AID 161);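 further: 0% = growth of cultures given vehicle only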; settings: S. cerevisiae sgs1 mgt1 strain, at 50.0 µM, active compounds read high
Summary of the method: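 Percent growth inhibition was derived by comparing compound-exposed mutant yeast with vehicle-exposed cultures. The strain carries alterations in DNA damage repair.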

[4] = NCI Yeast Anticancer Drug Screen. Data for the cln2 rad14 strain (AID 165);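 further: 0% = growth equal to vehicle treated cultures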; settings: S. cerevisiae cln2 rad14 strain, at 50.0 µM, active compounds read high
Summary of the method: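 Growth inhibition, relative to vehicle-treated controls, is the read-out. The test organism is a yeast strain with defined genetic alterations, cln2 rad14.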

[5] = NCI Yeast Anticancer Drug Screen. Data for the bub3 strain (AID 167); settings: S. cerevisiae bub3 mutant strain, at 50.0 µM, active compounds read high
Summary of the method: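 Compounds were applied to a genetically altered yeast strain carrying a cell-cycle control defect. Growth inhibition was scored against vehicle-treated controls.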

[6] = NCI Yeast Anticancer Drug Screen. Data for the mlh1 rad18 strain (AID 175); settings: S. cerevisiae mlh1 rad18 strain growth inhibition; at 50.0 µM; active compounds read high
Summary of the method: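 Cells of a genetically altered yeast strain, deficient in DNA damage repair, were treated with compound. Their growth was then compared with that of vehicle-treated cultures to give inhibition.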

Measured: growth inhibition

Cc1ccc(S(=O)(=O)N/N=C2/CC3CCC4CC2CC34)cc1 (stereo unspecified)
inactive: [1] -51% | [2] -0.6% | [3] -35.2% | [4] -25% | [5] 12.9% | [6] -10.1%

CN1C(=O)C(O)(CC(=O)c2ccccc2)c2ccccc21 (stereo unspecified)
inactive: [1] 0.15% | [2] 17.7% | [3] 3.3% | [4] -23.9% | [5] 23.4% | [6] -5.65%

CCOC(=O)C(C#N)CCC(C)=O (stereo unspecified)
inactive: [1] -12.3% | [2] -11.1% | [3] 17.4% | [4] -24.4% | [5] -7.8% | [6] -28.6%

O=C1C=CC(=NCl)C=C1
inactive: [1] -18.6% | [2] -24.9% | [3] 4.35% | [4] -21.9% | [5] 1.15% | [6] 10.6%

CCOC(=O)C1C(c2ccccc2)ON(c2ccccc2)C1c1cccc([N+](=O)[O-])c1 (stereo unspecified)
inactive: [1] 22.2% | [2] 3.9% | [3] -4.05% | [4] -11.5% | [5] 3.3% | [6] 1.65%

N#CCCN(C(=O)COc1ccc(Cl)cc1Cl)C1CCCCC1
active: [1] 85% | [2] 87.7% | [3] 73% | [4] 87.2% | [5] 89.3% | [6] 95%

CN(C)NC(=S)NC12CC3CC(CC(C3)C1)C2
inactive: [1] -15.3% | [2] -5.25% | [3] -10.2% | [4] -18.9% | [5] -2.8% | [6] 11.8%

NC(C(=O)O)C(C(F)(F)F)C(F)(F)F (stereo unspecified)
inactive: [1] 0.95% | [2] -15.2% | [3] 4.5% | [4] 1.55% | [5] -15.7% | [6] 6.5%

Brc1cccc2ccccc12
inactive: [1] 23.6% | [2] -13.9% | [3] 0.7% | [4] -38% | [5] -12.3% | [6] 6.85%

Oc1cc(N2CCCC2)ccc1/C=N/N1C(=S)N(c2ccccc2)C(=Nc2ccccc2)C1=Nc1ccccc1
inactive: [1] -23.1% | [2] -31.8% | [3] -1.3% | [4] 6.7% | [5] -30.6% | [6] -39.9%

COc1ccccc1NC(=O)/C(=C/C1CC(=O)NC1=S)C(C)=O (stereo unspecified)
inactive: [1] -18.6% | [2] -9.4% | [3] -18.6% | [4] 15.5% | [5] 12% | [6] -7.4%

O=c1[nH]cnc2c1CN(c1ccc(Cl)cc1)C2
inactive: [1] -14.5% | [2] 3.45% | [3] -11.3% | [4] -29.6% | [5] -19.2% | [6] -1.9%

C=CCNC(=O)N(CCCCC(NC(C)=O)C(=O)NCc1ccccc1)Cc1ccccc1 (stereo unspecified)
inactive: [1] 11.7% | [2] 6.55% | [3] -12.7% | [4] 11.5% | [5] 16.4% | [6] 11.9%

CC1=CCC(C#N)N(C)C1c1ccccc1 (stereo unspecified)
inactive: [1] 2% | [2] -5.25% | [3] -13.4% | [4] -48.1% | [5] -12.3% | [6] 8.85%

COC(=O)CC1C2C=CN(C(=O)OC)N(C(=O)OC)C21 (stereo unspecified)
inactive: [1] -3.3% | [2] 4.25% | [3] 6.35% | [4] 10.8% | [5] 5.7% | [6] 3.9%

O=C1/C(=C/c2cccc3ccccc23)Cc2ccccc21
inactive: [1] -6.55% | [2] -25.6% | [3] -11.6% | [4] -5.65% | [5] 18.1% | [6] 7.7%

CCOC(=O)C(=O)Cc1cc(=O)n(C)c2ccccc12
inactive: [1] 12.5% | [2] 16.1% | [3] 16.4% | [4] 1.8% | [5] 13.9% | [6] 1.5%

COC(=O)/C(=C/c1ccccc1)N(C(C)=O)C(C)=O
inactive: [1] 0.05% | [2] -1.6% | [3] 10.3% | [4] -1.5% | [5] 13.4% | [6] 8.5%

COC1(OC)CCCCCCCCC(OC)(OC)CCCCCCCC1
inactive: [1] 7.5% | [2] -18.4% | [3] -10.4% | [4] 13% | [5] 16.2% | [6] -8.2%

O=c1oc2ccccc2c2c1Sc1ccccc1N2
inactive: [1] -0.95% | [2] -22% | [3] 17% | [4] 12.8% | [5] 2.05% | [6] -9.1%

CCC(=O)N(C)[C@@H]1Oc2ccc(O)cc2[C@]1(C)c1cc(O)ccc1O
inactive: [1] 0.35% | [2] 2.25% | [3] 14.8% | [4] 19.9% | [5] 6.7% | [6] 9.95%

Cc1cc2nnn(C3CCCCO3)c2cc1C (stereo unspecified)
inactive: [1] 3.25% | [2] -12.9% | [3] -17.9% | [4] -15.8% | [5] 12.8% | [6] -31.7%

Cc1ncc([N+](=O)[O-])n1Cc1nncs1
inactive: [1] -9.35% | [2] -11.4% | [3] -7.95% | [4] -31.9% | [5] -19.3% | [6] -14.2%

N#CC(N)(C(=O)CCC(=O)Nc1cccc(Cl)c1)c1ccc(Cl)cc1 (stereo unspecified)
inactive: [1] 1.7% | [2] 12.6% | [3] 7.7% | [4] 8.15% | [5] -2% | [6] 2.15%

CN1C(=O)N(C)C(=O)C(C)(NS(=O)(=O)c2ccc(NC(=O)CCC(=O)O)cc2)C1=O
inactive: [1] 17.6% | [2] 11.6% | [3] 12.2% | [4] 16.1% | [5] 0.95% | [6] 24.3%

N#CNC(=O)c1ccc(Cl)cc1
inactive: [1] -2.8% | [2] -12.5% | [3] -11.1% | [4] -21.4% | [5] -14.4% | [6] -0.4%

CC(=O)OC(C)N(C(C)=O)c1ncc([N+](=O)[O-])s1 (stereo unspecified)
inactive: [1] -21.8% | [2] 2.4% | [3] -2.95% | [4] -14.3% | [5] 46.5% | [6] 4.55%

O=C(Oc1ccccc1)C(c1ccccc1)c1ccccc1
inactive: [1] -9.95% | [2] 0.7% | [3] 7.95% | [4] -59.7% | [5] 16.7% | [6] -10.5%

OC1c2c(ccc3ccccc23)CCC1N1CCCCC1 (stereo unspecified)
inactive: [1] 12.6% | [2] -4.45% | [3] 0.9% | [4] -34.5% | [5] -13.4% | [6] -5%

Cc1ncc([N+](=O)[O-])n1CCNC(=O)CCC(=O)NCCCn1ccnc1[N+](=O)[O-]
inactive: [1] -16.1% | [2] -22.9% | [3] -1.45% | [4] 21.7% | [5] -31.8% | [6] 14.9%

CC(C)=CC(=O)OC1C2C(C)C(=O)OC2C(O)C(C)C2C=CC(=O)C21C (stereo unspecified)
inactive: [1] 3.15% | [2] -3.6% | [3] 9.6% | [4] 16.9% | [5] 11.1% | [6] 8.2%

N#Cc1nc(CCCCCN2C(=O)c3ccccc3C2=O)oc1N
inactive: [1] -8.9% | [2] 9.2% | [3] -23.1% | [4] -4.1% | [5] -28.6% | [6] -68.8%

O=C1CCC2=C(N1)C(=O)C=CC2=O
inactive: [1] 1.8% | [2] 13.2% | [3] -13.2% | [4] -32% | [5] -8.35% | [6] 10.9%

COc1ccc(NC(=O)COc2ccc(Cl)cc2Cl)cc1
inactive: [1] 22.9% | [2] 26.8% | [3] 31.4% | [4] 36% | [5] 33% | [6] 19.6%

Cc1c(F)c(Br)c([N+](=O)[O-])c(C)c1[N+](=O)[O-]
inactive: [1] -7.15% | [2] 5.45% | [3] -8.8% | [4] -4.15% | [5] -1.2% | [6] -17.9%

Nc1cc2c(cc1Br)-c1ccccc1C2Br (stereo unspecified)
inactive: [1] -6.35% | [2] -10.9% | [3] 3.7% | [4] 10.7% | [5] 1.25% | [6] 2.7%

COc1ccc2c3c(ccc2c1)C1CC(=O)CC1CC3 (stereo unspecified)
inactive: [1] 30.6% | [2] -11.2% | [3] 54.8% | [4] 12.2% | [5] 61% | [6] 14.7%

O=C(c1ccccc1)c1ccncc1
inactive: [1] 28.2% | [2] -4.4% | [3] -27.2% | [4] -1% | [5] -1.9% | [6] -3.1%

CN(/N=C(\C(=O)O)c1ccccc1)C1=NCCN1
inactive: [1] -12% | [2] -7.95% | [3] -4.65% | [4] 41.2% | [5] -1.4% | [6] 9.3%

CCOC(=O)C(CC[C@@H]1N[C@H](C(N)=O)Cc2c1[nH]c1ccccc21)C(=O)OCC
inactive: [1] 8.5% | [2] -9.85% | [3] 5.3% | [4] 7.55% | [5] 7.9% | [6] -13.7%

CCOC(CCCl)c1ccc(C)cc1 (stereo unspecified)
inactive: [1] -25.2% | [2] -42.2% | [3] -20.4% | [4] 20.1% | [5] -33.6% | [6] -20.5%
